Results taken from PubChem BioAssay AID1159580 (chemical genetic matrix, 2015).
Screen size: about 5,500 compounds; about 2,000 (36%) were called active. Another 18% or so got no clear call; they are omitted. Rule as the data show it: active = normalized growth mostly below about 0.91 (no sharp cut-off); inconclusive = no clear call, values can overlap the other calls; inactive = mostly above about 0.92. The list shows a part of the results.

Experiment: chemical genetic growth profiling, strain panel (AID 1159580);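 also: tested at 20 µM; growth read once vehicle control cultures reached saturation at 30 °C; 1 = growth at the plate median or of vehicle wells; lower values mean less growth of the strain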
Details: S. cerevisiae deletion strains, growth OD

Measured: normalized growth

C=C1CCC(=O)C(C)CCC2C1CC2(C)C (stereo unspecified)
inactive: locus YAL013W, strain DEP1, stronger effect = lower value 1.01 | locus YBR021W, strain FUR4, stronger effect = lower value 1 | locus YBR229C, strain ROT2, stronger effect = lower value 1.02 | locus YCL029C, strain bik1, stronger effect = lower value 0.993 | locus YDL035C, strain GPR1, stronger effect = lower value 1 | locus YDL074C, strain BRE1, stronger effect = lower value 1 | locus YDL101C, strain DUN1, stronger effect = lower value 1.03 | locus YDL134C, strain PPH21, stronger effect = lower value 1.03 | locus YDL185W, strain tfp1, stronger effect = lower value 1 | locus YDL192W, strain arf1, stronger effect = lower value 0.972 | locus YDR101C, strain arx1, stronger effect = lower value 0.987 | locus YDR150W, strain NUM1, stronger effect = lower value 1.02 | locus YDR162C, strain NBP2, stronger effect = lower value 1.06 | locus YDR318W, strain mcm21, stronger effect = lower value 0.998 | locus YDR388W, stronger effect = lower value 0.997 | locus YDR502C, strain sam2, stronger effect = lower value 1 | locus YEL061C, strain CIN8, stronger effect = lower value 1.01 | locus YER110C, stronger effect = lower value 0.99 | locus YER155C, strain BEM2, stronger effect = lower value 1.02 | locus YER167W, strain BCK2, stronger effect = lower value 1.01 | locus YGL078C, strain dbp3, stronger effect = lower value 0.995 | locus YGL086W, strain mad1, stronger effect = lower value 0.986 | locus YGL248W, strain PDE1, stronger effect = lower value 1.03 | locus YGR135W, strain pre9, stronger effect = lower value 1.01 | locus YGR252W, strain gcn5, stronger effect = lower value 1 | locus YHR030C, strain SLT2, stronger effect = lower value 1.02 | locus YHR079C, strain IRE1 (second series), stronger effect = lower value 0.984 | locus YHR094C, strain hxt1, stronger effect = lower value 0.996 | locus YHR129C, strain ARP1, stronger effect = lower value 1.02 | locus YHR200W, strain rpn10, stronger effect = lower value 0.995 | locus YIL066C, strain RNR3, stronger effect = lower value 1.02 | locus YIL073C, strain SPO22, stronger effect = lower value 0.971 | locus YIL125W, strain kgd1, stronger effect = lower value 0.987 | locus YIR030C, strain dcg1, stronger effect = lower value 0.998 | locus YJL095W, strain BCK1, stronger effect = lower value 1.02 | locus YJL134W, strain LCB3, stronger effect = lower value 1.02 | locus YJL168C, strain set2, stronger effect = lower value 1.01 | locus YJL187C, strain SWE1 (second series), stronger effect = lower value 1.03 | locus YJR043C, strain POL32, stronger effect = lower value 1.03 | locus YKL009W, strain mrt4, stronger effect = lower value 0.976 | locus YKL068W, stronger effect = lower value 1.01 | locus YKL085W, strain MDH1 (second series), stronger effect = lower value 0.99 | locus YKL085W, strain MDH1, stronger effect = lower value 0.99 | locus YLR039C, strain RIC1, stronger effect = lower value 1.01 | locus YLR058C, strain SHM2, stronger effect = lower value 1.02 | locus YLR102C, strain apc9, stronger effect = lower value 0.994 | locus YLR262C, strain YPT6, stronger effect = lower value 1.03 | locus YLR268W, strain sec22, stronger effect = lower value 0.985 | locus YLR330W, strain CHS5, stronger effect = lower value 1.02 | locus YLR342W, strain FKS1 (second series), stronger effect = lower value 1.01 | locus YLR371W, strain rom2, stronger effect = lower value 0.994 | locus YLR418C, strain cdc73, stronger effect = lower value 1.01 | locus YML016C, strain PPZ1, stronger effect = lower value 1.02 | locus YML032C, strain rad52, stronger effect = lower value 0.997 | locus YML124C, strain tub3, stronger effect = lower value 0.995 | locus YMR078C, strain ctf18, stronger effect = lower value 1 | locus YMR223W, strain ubp8, stronger effect = lower value 1.01 | locus YMR263W, strain SAP30, stronger effect = lower value 1.03 | locus YMR307W, strain GAS1, stronger effect = lower value 1.08 | locus YNL067W, strain RPL9B, stronger effect = lower value 1.02 | locus YNL233W, strain BNI4, stronger effect = lower value 1.03 | locus YNL250W, strain rad50, stronger effect = lower value 1.01 | locus YNL271C, strain bni1, stronger effect = lower value 0.999 | locus YNL298W, strain CLA4, stronger effect = lower value 1.03 | locus YNL307C, strain MCK1, stronger effect = lower value 0.995 | locus YNR052C, strain pop2, stronger effect = lower value 0.989 | locus YOL006C, strain TOP1, stronger effect = lower value 1.03 | locus YOL012C, strain htz1 0.879 | locus YOL147C, strain pex11, stronger effect = lower value 0.987 | locus YOR061W, strain CKA2, stronger effect = lower value 1.02 | locus YOR069W, strain VPS5, stronger effect = lower value 1.02 | locus YOR136W, strain idh2, stronger effect = lower value 0.991 | locus YOR144C, strain elg1, stronger effect = lower value 0.987 | locus YOR184W, strain ser1, stronger effect = lower value 0.977 | locus YOR316C, strain cot1, stronger effect = lower value 0.998 | locus YPR119W, strain clb2, stronger effect = lower value 0.983 | locus YPR141C, strain kar3, stronger effect = lower value 0.994 | locus YPR163C, strain tif3, stronger effect = lower value 0.997 | locus YPR167C, strain met16, stronger effect = lower value 0.99 | strain wtn01, stronger effect = lower value 0.966
active: locus YKR001C, strain vps1, stronger effect = lower value 0.864
